Reference: ChEMBL document CHEMBL1961873, “Compounds: GSK PKIS; Assays: Nanosyn kinase panel” (2012)

Assays:
[1] = biological target: Tyrosine-protein kinase Fyn (Homo sapiens) (UniProt P06241); details: at 1 µM
[2] = biological target: Tyrosine-protein kinase HCK (Homo sapiens) (UniProt P08631); details: at 0.1 µM
[3] = biological target: Tyrosine-protein kinase HCK (Homo sapiens) (UniProt P08631); details: at 1 µM
[4] = biological target: Insulin-like growth factor 1 receptor (Homo sapiens) (UniProt P08069); details: at 0.1 µM
[5] = biological target: Insulin-like growth factor 1 receptor (Homo sapiens) (UniProt P08069); details: at 1 µM
[6] = biological target: Insulin receptor (Homo sapiens) (UniProt P06213); details: at 0.1 µM
[7] = biological target: Insulin receptor (Homo sapiens) (UniProt P06213); details: at 1 µM
[8] = biological target: Insulin receptor-related protein (Homo sapiens) (UniProt P14616); details: at 0.1 µM
[9] = biological target: Insulin receptor-related protein (Homo sapiens) (UniProt P14616); details: at 1 µM
[10] = biological target: T1, Tyrosine-protein kinase ITK/TSK (Homo sapiens) (UniProt Q08881); details: at 0.1 µM;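 further: mean percent inhibition of ITK from the GSK PKIS screen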
T1 sequence (whole entry): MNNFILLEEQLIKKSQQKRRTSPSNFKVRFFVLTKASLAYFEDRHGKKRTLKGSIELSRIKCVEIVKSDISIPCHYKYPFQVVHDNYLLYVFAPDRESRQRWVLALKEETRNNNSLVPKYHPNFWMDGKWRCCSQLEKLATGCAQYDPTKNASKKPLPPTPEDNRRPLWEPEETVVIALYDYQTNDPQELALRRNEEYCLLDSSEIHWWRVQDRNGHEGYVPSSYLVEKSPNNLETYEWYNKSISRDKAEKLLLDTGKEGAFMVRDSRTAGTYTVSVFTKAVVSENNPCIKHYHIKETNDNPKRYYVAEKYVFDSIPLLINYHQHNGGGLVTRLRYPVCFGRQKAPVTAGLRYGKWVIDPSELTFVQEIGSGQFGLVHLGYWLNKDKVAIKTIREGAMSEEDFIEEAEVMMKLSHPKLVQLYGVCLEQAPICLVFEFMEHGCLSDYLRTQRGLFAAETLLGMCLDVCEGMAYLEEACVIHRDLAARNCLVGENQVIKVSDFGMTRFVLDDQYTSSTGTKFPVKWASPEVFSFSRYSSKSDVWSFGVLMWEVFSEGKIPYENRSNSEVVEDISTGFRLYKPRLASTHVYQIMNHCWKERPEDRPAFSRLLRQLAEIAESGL

Sequence of Insulin receptor (Homo sapiens) (P06213 28-758 limits assumed): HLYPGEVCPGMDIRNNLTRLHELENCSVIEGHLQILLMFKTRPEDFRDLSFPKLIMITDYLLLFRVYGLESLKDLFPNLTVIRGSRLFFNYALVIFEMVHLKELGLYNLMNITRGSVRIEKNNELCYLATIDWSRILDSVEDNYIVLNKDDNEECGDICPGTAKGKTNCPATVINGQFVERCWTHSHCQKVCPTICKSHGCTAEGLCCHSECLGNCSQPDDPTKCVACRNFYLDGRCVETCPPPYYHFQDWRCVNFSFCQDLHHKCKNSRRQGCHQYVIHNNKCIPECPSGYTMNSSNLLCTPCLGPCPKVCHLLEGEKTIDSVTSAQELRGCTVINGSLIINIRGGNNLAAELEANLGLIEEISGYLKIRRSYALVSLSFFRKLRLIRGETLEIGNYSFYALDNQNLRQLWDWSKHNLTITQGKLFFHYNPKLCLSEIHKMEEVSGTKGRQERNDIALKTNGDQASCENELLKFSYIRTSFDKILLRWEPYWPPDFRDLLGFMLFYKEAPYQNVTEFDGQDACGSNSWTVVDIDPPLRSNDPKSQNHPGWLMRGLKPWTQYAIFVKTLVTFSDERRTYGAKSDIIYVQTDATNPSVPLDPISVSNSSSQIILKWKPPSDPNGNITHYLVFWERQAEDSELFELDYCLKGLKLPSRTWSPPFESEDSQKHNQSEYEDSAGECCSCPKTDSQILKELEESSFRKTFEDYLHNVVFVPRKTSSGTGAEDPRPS
Sequence of Insulin receptor (Homo sapiens) (P06213 763-1382 limits assumed): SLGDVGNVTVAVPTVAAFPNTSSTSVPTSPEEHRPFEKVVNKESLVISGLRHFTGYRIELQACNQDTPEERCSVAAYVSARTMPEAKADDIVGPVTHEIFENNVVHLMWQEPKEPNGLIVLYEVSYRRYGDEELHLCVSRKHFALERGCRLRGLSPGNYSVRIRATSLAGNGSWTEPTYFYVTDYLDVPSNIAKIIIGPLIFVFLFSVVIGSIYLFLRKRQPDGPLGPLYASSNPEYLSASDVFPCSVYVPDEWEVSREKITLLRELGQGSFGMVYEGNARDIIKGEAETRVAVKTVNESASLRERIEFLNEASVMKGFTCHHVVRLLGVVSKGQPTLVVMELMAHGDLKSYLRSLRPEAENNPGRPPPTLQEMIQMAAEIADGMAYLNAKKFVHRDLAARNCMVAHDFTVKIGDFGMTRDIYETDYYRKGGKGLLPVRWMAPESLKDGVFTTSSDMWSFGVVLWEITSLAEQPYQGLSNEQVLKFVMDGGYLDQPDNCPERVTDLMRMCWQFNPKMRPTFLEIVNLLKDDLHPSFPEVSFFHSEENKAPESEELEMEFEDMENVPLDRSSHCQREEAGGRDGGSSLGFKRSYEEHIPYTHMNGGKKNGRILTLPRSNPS
Sequence of Tyrosine-protein kinase HCK (Homo sapiens) (P08631 2-526 limits assumed): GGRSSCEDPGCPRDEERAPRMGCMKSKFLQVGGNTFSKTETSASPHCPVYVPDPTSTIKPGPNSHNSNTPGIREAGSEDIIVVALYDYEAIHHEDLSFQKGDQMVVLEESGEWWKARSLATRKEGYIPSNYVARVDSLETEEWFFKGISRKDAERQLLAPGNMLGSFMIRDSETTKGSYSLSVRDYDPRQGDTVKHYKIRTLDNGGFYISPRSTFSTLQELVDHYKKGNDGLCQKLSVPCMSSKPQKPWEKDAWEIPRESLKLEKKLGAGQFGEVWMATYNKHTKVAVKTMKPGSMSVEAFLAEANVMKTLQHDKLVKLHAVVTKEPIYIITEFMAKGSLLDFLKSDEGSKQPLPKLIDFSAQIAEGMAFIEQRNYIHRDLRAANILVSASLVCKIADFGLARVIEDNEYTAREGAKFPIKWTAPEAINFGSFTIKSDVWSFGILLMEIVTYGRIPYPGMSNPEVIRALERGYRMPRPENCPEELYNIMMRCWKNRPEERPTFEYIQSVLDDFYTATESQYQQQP
Sequence of Tyrosine-protein kinase Fyn (Homo sapiens) (P06241 2-537 limits assumed): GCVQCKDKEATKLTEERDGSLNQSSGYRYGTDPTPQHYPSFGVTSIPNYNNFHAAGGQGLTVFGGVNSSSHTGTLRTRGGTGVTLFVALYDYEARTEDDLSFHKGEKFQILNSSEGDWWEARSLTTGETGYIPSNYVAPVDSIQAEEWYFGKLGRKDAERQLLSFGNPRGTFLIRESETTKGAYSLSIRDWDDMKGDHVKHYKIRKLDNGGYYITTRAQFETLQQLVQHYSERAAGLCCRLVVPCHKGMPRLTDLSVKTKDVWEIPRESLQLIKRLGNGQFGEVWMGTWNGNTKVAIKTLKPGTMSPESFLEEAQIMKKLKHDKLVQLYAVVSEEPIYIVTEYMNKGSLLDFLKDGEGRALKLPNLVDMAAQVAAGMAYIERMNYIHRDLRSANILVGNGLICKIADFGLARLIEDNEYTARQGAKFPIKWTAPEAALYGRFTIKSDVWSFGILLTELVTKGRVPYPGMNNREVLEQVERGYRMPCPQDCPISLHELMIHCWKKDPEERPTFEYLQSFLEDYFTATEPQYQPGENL
Sequence of Insulin receptor-related protein (Homo sapiens) (P14616 27-742 limits assumed): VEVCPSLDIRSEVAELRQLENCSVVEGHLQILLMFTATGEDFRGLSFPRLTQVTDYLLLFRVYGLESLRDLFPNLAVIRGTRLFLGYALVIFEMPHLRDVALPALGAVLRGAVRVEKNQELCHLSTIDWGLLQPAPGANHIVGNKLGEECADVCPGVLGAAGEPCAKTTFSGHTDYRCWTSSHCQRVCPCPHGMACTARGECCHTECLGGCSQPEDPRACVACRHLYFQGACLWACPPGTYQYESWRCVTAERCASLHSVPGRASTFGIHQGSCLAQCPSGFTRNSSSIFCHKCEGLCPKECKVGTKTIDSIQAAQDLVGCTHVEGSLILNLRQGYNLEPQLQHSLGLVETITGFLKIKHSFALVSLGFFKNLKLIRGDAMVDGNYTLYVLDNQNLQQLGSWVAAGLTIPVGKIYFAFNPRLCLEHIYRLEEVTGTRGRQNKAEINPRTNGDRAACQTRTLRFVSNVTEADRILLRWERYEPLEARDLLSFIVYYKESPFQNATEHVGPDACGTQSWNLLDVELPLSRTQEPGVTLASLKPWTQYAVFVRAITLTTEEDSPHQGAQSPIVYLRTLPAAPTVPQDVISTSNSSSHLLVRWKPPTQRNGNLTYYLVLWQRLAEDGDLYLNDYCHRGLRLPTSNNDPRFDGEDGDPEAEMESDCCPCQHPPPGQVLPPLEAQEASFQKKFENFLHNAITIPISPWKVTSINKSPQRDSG
Sequence of Insulin receptor-related protein (Homo sapiens) (P14616 747-1297 limits assumed): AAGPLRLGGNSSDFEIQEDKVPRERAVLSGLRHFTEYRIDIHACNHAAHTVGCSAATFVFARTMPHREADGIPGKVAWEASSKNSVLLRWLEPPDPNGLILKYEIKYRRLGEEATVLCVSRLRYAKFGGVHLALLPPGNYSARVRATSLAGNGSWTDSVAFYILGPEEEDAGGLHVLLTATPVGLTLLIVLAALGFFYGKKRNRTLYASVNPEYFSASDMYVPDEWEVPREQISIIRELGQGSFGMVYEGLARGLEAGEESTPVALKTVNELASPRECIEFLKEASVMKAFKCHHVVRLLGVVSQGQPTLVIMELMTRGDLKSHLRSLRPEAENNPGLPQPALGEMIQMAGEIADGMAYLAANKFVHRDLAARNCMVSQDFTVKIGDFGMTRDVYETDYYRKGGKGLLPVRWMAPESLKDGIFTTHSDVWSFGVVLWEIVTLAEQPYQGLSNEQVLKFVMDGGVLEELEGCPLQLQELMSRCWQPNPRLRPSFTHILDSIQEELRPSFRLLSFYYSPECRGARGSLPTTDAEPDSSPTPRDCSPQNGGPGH
Sequence of Insulin-like growth factor 1 receptor (Homo sapiens) (P08069 31-736 limits assumed): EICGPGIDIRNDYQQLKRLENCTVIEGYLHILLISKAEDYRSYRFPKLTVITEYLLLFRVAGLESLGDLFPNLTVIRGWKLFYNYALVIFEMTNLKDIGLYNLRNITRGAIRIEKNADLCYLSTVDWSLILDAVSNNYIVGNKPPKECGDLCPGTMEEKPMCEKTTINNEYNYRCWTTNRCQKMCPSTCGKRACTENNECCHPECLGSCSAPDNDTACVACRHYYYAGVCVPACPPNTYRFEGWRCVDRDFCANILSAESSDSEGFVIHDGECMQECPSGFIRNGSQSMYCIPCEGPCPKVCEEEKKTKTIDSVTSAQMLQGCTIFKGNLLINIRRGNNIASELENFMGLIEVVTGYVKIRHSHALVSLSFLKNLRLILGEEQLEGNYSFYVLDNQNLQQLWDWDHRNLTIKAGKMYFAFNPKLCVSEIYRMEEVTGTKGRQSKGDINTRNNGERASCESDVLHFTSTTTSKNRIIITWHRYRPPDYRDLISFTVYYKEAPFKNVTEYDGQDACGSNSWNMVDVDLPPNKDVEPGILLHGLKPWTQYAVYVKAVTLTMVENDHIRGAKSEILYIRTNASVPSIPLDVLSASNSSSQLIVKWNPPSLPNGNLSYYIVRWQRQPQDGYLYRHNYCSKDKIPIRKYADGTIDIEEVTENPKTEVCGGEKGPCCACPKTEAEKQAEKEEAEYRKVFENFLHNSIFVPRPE
Sequence of Insulin-like growth factor 1 receptor (Homo sapiens) (P08069 741-1367 limits assumed): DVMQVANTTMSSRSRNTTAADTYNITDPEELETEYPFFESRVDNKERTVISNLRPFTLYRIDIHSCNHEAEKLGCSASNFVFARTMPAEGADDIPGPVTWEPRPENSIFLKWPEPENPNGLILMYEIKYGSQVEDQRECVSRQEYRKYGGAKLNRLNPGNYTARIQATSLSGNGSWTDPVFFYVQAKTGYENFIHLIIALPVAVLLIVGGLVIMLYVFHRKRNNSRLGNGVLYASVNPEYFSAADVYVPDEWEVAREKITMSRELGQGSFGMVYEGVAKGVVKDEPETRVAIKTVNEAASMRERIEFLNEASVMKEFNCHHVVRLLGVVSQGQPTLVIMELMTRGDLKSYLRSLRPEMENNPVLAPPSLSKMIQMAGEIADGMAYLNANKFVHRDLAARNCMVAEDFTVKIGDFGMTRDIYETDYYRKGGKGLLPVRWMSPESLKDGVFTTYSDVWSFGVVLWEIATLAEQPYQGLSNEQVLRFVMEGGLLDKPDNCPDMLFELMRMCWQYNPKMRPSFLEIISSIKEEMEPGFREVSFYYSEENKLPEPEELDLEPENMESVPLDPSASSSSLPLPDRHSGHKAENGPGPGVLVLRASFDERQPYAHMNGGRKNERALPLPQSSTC

SMILES	inhibition [1]	inhibition [2]	inhibition [3]	inhibition [4]	inhibition [5]	inhibition [6]	inhibition [7]	inhibition [8]	inhibition [9]	inhibition [10]
Cc1cc(O)cc(C)c1/C=C/c1cncc(-c2nn[nH]n2)c1	52.3%	20.6%	74.9%	-3.59%	-2.05%	7.59%	8.18%	2.98%	2.21%	-2.15%
CS(=O)(=O)CCN(CC#N)Cc1ccc(-c2ccc3ncnc(Nc4ccc(OCc5cccc(F)c5)c(Cl)c4)c3c2)o1	-3.53%	2.47%	3.04%	–	-4.22%	4.4%	2.93%	-0.19%	0.84%	-2.61%
CCn1c(-c2nonc2N)nc2c(N3CCCC3)nccc21	0.7%	-0.01%	2.43%	0.23%	2.72%	1.98%	-1.23%	-2.24%	-0.91%	0.23%
COc1cc2ncn(-c3cc(OCc4ccccc4C(F)(F)F)c(C(N)=O)s3)c2cc1OC	9.2%	8.32%	29.2%	–	-2.72%	-1.5%	2.13%	4.32%	3.34%	-3.84%
Cc1nnc(-c2ccc(C)c(-c3ccc(C(=O)Nc4cccc(C#N)c4)cc3)c2)o1	3.47%	4.32%	5.14%	1.24%	0.79%	4.34%	3.89%	-0.6%	1.65%	0.98%
NS(=O)(=O)c1ccc(N/N=C2\C(=O)Nc3ccc(C(=O)NCCc4c[nH]cn4)cc32)cc1	17.2%	9.6%	25%	5.24%	17.3%	6.5%	32%	6.49%	2.5%	1.78%
CC1=C(C(=O)Nc2ccc3[nH]ncc3c2)C(c2ccc(Cl)c(Cl)c2)CC(=O)N1 (stereo unspecified)	2.37%	6.21%	7.31%	-0.16%	1.11%	1.45%	1.96%	0.58%	1.03%	1.18%
COc1cc2ncn(-c3cc(O[C@@H](C)c4ccccc4Cl)c(C(N)=O)s3)c2cc1OC	27.5%	10.8%	43.3%	-0.08%	2.3%	1.26%	3.04%	3.27%	3.99%	0.13%
O=C(Nc1n[nH]c2nc(-c3ccco3)c(Br)cc12)C1CC1	1.8%	5.5%	9.03%	2.77%	3.89%	3.98%	–	2.25%	1.49%	3.8%
COc1ccc(-c2ccncc2)cc1C(N)=O	3.66%	6.67%	9.92%	3.69%	4.13%	9.09%	6.94%	2.71%	2.24%	1.95%
COc1ccc(-c2coc3ncnc(N)c23)cc1	2.02%	5.63%	8.51%	1.64%	2.38%	5.22%	6.33%	1.82%	1.27%	1.41%
COc1ccc(COc2ccc(Cc3cnc(N)nc3N)cc2OC)cc1	1.28%	3.28%	3.12%	-2.27%	-0.91%	0.54%	-1%	0.04%	-0.57%	1.47%
CS(=O)(=O)CCNCc1ccc(-c2ccc3ncnc(Nc4ccc(OCc5ccccc5)c(Cl)c4)c3c2)o1	9.03%	1.16%	5.85%	5.19%	-0.77%	1.79%	1.45%	-1.48%	-1.47%	-0.01%
CC1=C(C(=O)Nc2ccc3[nH]ncc3c2)C(c2ccc3ccccc3c2)CC(=O)N1 (stereo unspecified)	1.8%	4.76%	17.9%	4%	6.6%	4.67%	4.45%	0.94%	1.74%	2.6%
Cc1ccc(NC(=O)c2ccnc(N3CCCC3)c2)cc1-c1ccc(C(=O)NCC2CC2)cc1	-1.49%	4.55%	10.7%	-4.41%	-3.36%	6.4%	11.3%	2.43%	2.2%	-1.68%
NC(=O)c1ccc(-c2nc(-c3ccccn3)c(-c3ccc4c(c3)OCO4)[nH]2)cc1	8.01%	3.56%	4.66%	1.18%	2.2%	3.26%	5.06%	3.02%	-0.59%	1.2%
COc1ccccc1Nc1ncc(-c2ccccc2)o1	8.38%	9.81%	13.3%	-0.7%	1.64%	1.17%	3.48%	3.09%	3.73%	0.73%

SMILES	inhibition [1]	inhibition [2]	inhibition [3]	inhibition [4]	inhibition [5]	inhibition [6]	inhibition [7]	inhibition [8]	inhibition [9]	inhibition [10]
COC(=O)Nc1nc2cc(Oc3cccc(NC(=O)Nc4cc(C(F)(F)F)ccc4F)c3)ccc2[nH]1	7.79%	1.11%	7.7%	-1.77%	-0.89%	2.67%	2.78%	-1.56%	-0.86%	0.34%
NC(=O)c1cccc(Nc2nccc(Nc3cccc4[nH]ncc34)n2)c1	96.1%	64%	84.6%	-0.89%	15.5%	-2.6%	16.8%	-0.86%	0.93%	-0.33%
CN1CCC(C(=O)Nc2n[nH]c3nnc(-c4ccccc4)cc23)CC1	3.89%	3.42%	7.61%	3.98%	4.17%	7.76%	4.86%	1.63%	2.13%	1.35%
CC(=O)Nc1cccc(C#Cc2cncnc2Nc2ccc(OCc3cccc(F)c3)c(Cl)c2)n1	2.69%	-0.02%	2.4%	-4.35%	-3.59%	-4.01%	-3.08%	-1.19%	0%	-0.1%
CCn1c(-c2nonc2N)nc2c(C#CC(C)(C)O)nc(OC[C@@H](N)c3ccccc3)cc21	2.07%	5.84%	11.9%	1.67%	1.05%	-0.22%	-0.5%	0.45%	1.06%	0.21%
COc1cc2ncn(-c3cc(O[C@H](C)c4ccccc4Cl)c(C(N)=O)s3)c2cc1OC	8.81%	11.7%	51.8%	2.5%	3.13%	2.07%	4.73%	1.49%	2.98%	2.64%
CCCN1CCC=C(c2ccc(Nc3nc(Nc4ccccc4C(N)=O)c4cc[nH]c4n3)c(C)c2)C1	7.24%	7.82%	16.3%	97.6%	99.2%	84%	90.1%	23.2%	70.8%	1.99%
COc1cc2c(cc1Nc1nc(N3CCc4ccccc43)c3cc[nH]c3n1)N(C(=O)CN(C)C)CC2	1.51%	5.42%	10%	103%	98.4%	93%	91%	72.3%	90.3%	0.83%
Cc1nn(C)c2cc(N(C)c3ccnc(Nc4cccc(S(N)(=O)=O)c4)n3)ccc12	28.7%	12.8%	50.2%	1.89%	7.04%	8.17%	3.38%	0.14%	0.9%	1.53%
COC(=O)Nc1nc2cc(Oc3ccc(NC(=O)Nc4cccc(C(=O)O)c4)cc3)ccc2[nH]1	0.19%	0.97%	3.15%	-3.37%	-7.4%	2.72%	0.58%	1.16%	2.82%	-2.99%
CCc1cccc(NC(=O)Nc2ccc(Oc3ccc4nc(NC(=O)OC)[nH]c4c3)cc2)c1	4.72%	4.76%	7.28%	5.04%	2.45%	-2.61%	0.47%	2.05%	3.39%	0.3%
CCn1c(-c2nonc2N)nc2cnc(Oc3cccc(NC(=O)c4ccc(OCCN5CCOCC5)cc4)c3)cc21	5.35%	6.47%	4.67%	-0.59%	1.49%	5.62%	7.3%	1.29%	0.16%	0.81%
Nc1ncnc2occ(-c3ccc(NC(=O)Nc4cccc(C(F)(F)F)c4)cc3)c12	19.9%	12%	48.8%	14.6%	15.5%	3.28%	10.5%	2.2%	5.07%	0.99%
Nc1nc(-c2ccc3c(c2)C(=Cc2cc(Br)c(O)c(Br)c2)C(=O)N3)cs1	8.82%	-1.41%	7.14%	-1.89%	0.82%	–	1.87%	-3.05%	-2.21%	0.01%
COc1cc2ncn(-c3cc(OCc4ccccc4Cl)c(C(N)=O)s3)c2cc1OC	23.5%	4.09%	27.1%	2.22%	2.52%	4.5%	7.12%	-1.76%	0.06%	0.4%
Nc1nc(-c2ccccn2)c(-c2ccc3ncccc3n2)s1	-0.24%	2.25%	6.89%	3.05%	3.2%	2.46%	1.2%	2.58%	2.92%	1.05%
COc1ccc(-c2nn3ncccc3c2-c2ccnc(Nc3ccc(Cl)c(C(F)(F)F)c3)n2)cc1	6.37%	1.57%	4.58%	0.1%	-0.08%	3.14%	2.37%	-1.6%	1.11%	0.94%
